The text below walks through data of PubChem BioAssay (NCI).

About 83,000 compounds went through this panel and 20% of them were active in at least one assay; those are over-represented in the sample as a whole.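 Compound tested at a single concentration for 48 hours in 96-well plates; a percent growth value below 10 was scored as active.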 Values without a mark were called inactive. Activity calls are given as the source filed them.

The assay has as its system HL-60(TB) leukemia. Briefly: NCI-60 one-dose screen, 48 h (100 = growth as untreated, 0 = no growth, -100 = all killed). As to conditions: 10 µM unless noted.
Regarding `OCc1ccc(N2CCc3cccc(F)c3C2)cc1Cl`, the growth was 80.5% [0.1 µM].
In the case of `COc1cc2cc(C(=O)Nc3ccccc3)c(N)nc2cc1OC` it was -42.1% (active); in that of `Cn1c(=O)c2[nH]c(NN)nc2n(C)c1=O`, 91.6%.
In the case of `Cn1nc(N)c2cc([C@@H]3Nc4ccc5[nH]ncc5c4[C@H]4C5CCC(C5)[C@@H]34)ccc21` (stereo not given in full) it was -16.6% (active); in that of `O=C1/C(=C/c2ccccc2)Oc2ccc(O)c(I)c21`, 95.4%; in that of `CCCC1OC(c2ccco2)OCC1CC` (stereo not given), 102%.
Next, `CCOC(=O)OCC(=O)[C@@]1(O)CC[C@H]2[C@@H]3CCC4=CC(=O)CC[C@]4(C)[C@H]3[C@@H](O)C[C@@]21C`: 108%; `CC(C)(C)n1cc(-c2ccnc(NCCCNS(=O)(=O)c3cccc(F)c3)c2)c(-c2cccc(O)c2)n1`: 35.4%; `O=[N+]([O-])c1cccc(C(F)(F)F)c1`: 109%.
Turning to `Cc1ccc2c(C(C[N+](=O)[O-])c3ccco3)c(-c3ccccc3)[nH]c2c1` (stereo not given), the growth was -5.69% (active).
Next, `NC(=NCCCC1(c2ccccc2)CCCC1)Nc1ccc(Cl)cc1`: 77.2%.
In the case of `O=C1NC(=O)C(c2ccccc2)O1` (stereo not given) it was 99.5%; in that of `N#C/C(=C\c1ccccn1)c1nc2cc(Cl)ccc2s1`, 52%.
Regarding `O=C1N=c2cc3c(cc2=C/C1=C/c1sc(=S)n(CCc2ccc(O)cc2)c1O)OCCO3`, the growth was 48.1%.
Next, `CCCCC1=C(Br)C(=O)c2nc(C)ccc2C1=O`: 77%; `Clc1cccc(Cl)c1CSc1nc2ccccc2n2cccc12`: 94.3%.
Next, `c1c(-c2cc(C3CC3)[nH]n2)n[nH]c1C1CC1`: 78.4%.
In the case of `Nc1ccc2c(S(=O)(=O)O)ccc(S(=O)(=O)O)c2c1` it was 76.2%; in that of `Cn1ccnc1CN1CCSC(C(=O)Nc2ccccc2)C1` (stereo not given), 88.6%.
On to `COC1=CC(=O)OC(c2ccc(OC)cc2)C1` (stereo not given), for which the growth is 78.3%.
Regarding `COc1cccc(/C=C/C(=O)c2cc3c(N)c(C(=O)Nc4ccccc4C)sc3nc2C)c1`, the growth was 26.3%.
Next, `Cc1[nH]n(-c2cccc(Cl)c2)c(=O)c1/C=C1\C=c2ccccc2=CC1=O`: 104%; `c1cc[c]([Bi]([c]2ccccc2)[c]2ccccc2)cc1`: 96.6%; `CCCCc1nc(Cl)c(C2CC(c3ccc(S(N)(=O)=O)cc3)=NN2c2cc(Cl)cc(Cl)c2)[nH]1` (stereo not given): 9.72% (active).
As to `COc1ccc(C2=C/C(=C\c3ccc(Cl)cc3)C(=O)N2/N=C/c2ccc(Cl)cc2)cc1`, the growth is 102%.
Next, `CCCCCc1c(C)[nH]c(/C=C2\N=C(c3ccc[nH]3)C=C2Oc2ccccc2)c1C`: -49.6% [100 µM] (active); `N#Cc1c(N)nc2c(c1N)C(c1ccc(F)cc1)c1ccc(N)cc1O2` (stereo not given): 110%.
As to `O=C(CCN1C(=O)/C(=C/c2ccc(Cl)cc2)SC1=S)NCCCN1CCOCC1`, the growth is 98.9%.
Turning to `COc1nc(=O)n(C2C=CC(=O)O2)cc1F` (stereo not given), the growth is 1.27% (active).
In the case of `Cc1ccc(NC(=O)Cc2ccc(/C=C/C(=O)c3ncc[nH]3)cc2)cc1` it was 27.5%.
On to `NS(=O)(=O)c1ccc(CCn2c(SCC(=O)N/N=C/c3cc4ccccc4[nH]3)nc3ccccc3c2=O)cc1`, for which the growth was 35.2%.
Next, `C[C@@H]1C[C@H](N)C[C@H](c2ccncc2NC(=O)c2ccc(F)c(-c3c(F)cccc3F)n2)C1`: -0.14% (active).
In the case of `c1ccc(-c2nnc(Nc3nnc(-c4ccccc4)s3)s2)cc1`, the growth was 103%.
For the molecule `Cc1ccc(N(C(=O)CCc2c[nH]c3ccccc23)[C@H](C(=O)Nc2ccc(Cl)cc2)c2cccc([N+](=O)[O-])c2)cc1`, the growth was 70.7%.
Regarding `COc1cc(/C=C\c2cc(OC)c(OC)c(OC)c2)cc(N/C=C\C(=O)c2c[nH]c3ccccc23)c1OC`, the growth is -30% (active).
As to `CCCOc1ccc2c(c1)CC[C@@H]1[C@@H]2CC[C@@]2(C)[C@H]1CC[C@]2(C)O`, the growth is 78.8%.
Next, `COc1ccc(Cl)cc1C(=O)Nc1nc2ccc(Cl)cc2s1`: 103%; `COc1cccc(/C=C2\COc3ccc(O)cc3C2=O)c1`: -20.1% (active); `CC(C)(C)NC/C(=C\c1ccccc1)C(=O)c1ccccc1`: 1.97% (active).
In the case of `C=C(C=O)[C@@H]1CC=C(C=O)CC1` it was -33.2% (active).
